{"source": "ChEMBL document CHEMBL3433997", "about": "“St. Jude Leishmania screening dataset” (2016)", "type_in_all_cases": "functional", "key": {"[1]": {"biological_target": "Solute carrier family 2, facilitated glucose transporter member 1 (Homo sapiens) (UniProt P11166)", "sequence (P11166 whole entry)": "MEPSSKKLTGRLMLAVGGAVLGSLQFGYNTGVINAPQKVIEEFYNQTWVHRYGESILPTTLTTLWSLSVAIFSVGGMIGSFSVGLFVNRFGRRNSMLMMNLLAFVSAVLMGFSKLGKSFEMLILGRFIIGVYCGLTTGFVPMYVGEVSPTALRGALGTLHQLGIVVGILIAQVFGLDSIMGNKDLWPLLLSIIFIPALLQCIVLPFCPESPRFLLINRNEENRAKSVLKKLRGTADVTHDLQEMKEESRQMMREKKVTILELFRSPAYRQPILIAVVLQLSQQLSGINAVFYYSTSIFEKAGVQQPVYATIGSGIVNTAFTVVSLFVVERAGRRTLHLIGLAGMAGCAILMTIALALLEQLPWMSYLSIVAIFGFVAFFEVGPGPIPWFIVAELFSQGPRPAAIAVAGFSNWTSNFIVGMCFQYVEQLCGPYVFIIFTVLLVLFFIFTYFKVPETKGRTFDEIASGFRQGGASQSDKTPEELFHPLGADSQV", "test": "ST_JUDE_LEISH: Cytotoxicity at 2uM final concentration against transgenic Leishmania Mexicana promastigotes LmGLUT1 that are glucose transport deficient and complemented with the human glucose transporter GLUT1. Activity is measured by DNA content using SYBR green in vitro"}, "[2]": {"biological_target": "Hexose transporter 1 (Plasmodium falciparum) (UniProt O97467)", "test": "ST_JUDE_LEISH: Cytotoxicity at 2uM final concentration against transgenic Leishmania Mexicana promastigotes LmPfHT that are glucose transport deficient and complemented with the Plasmodium falciparum hexose transporter. Activity is measured by DNA content using SYBR green in vitro"}, "[3]": {"biological_target": "Glucose transporter (Leishmania mexicana) (UniProt O61059)", "test": "ST_JUDE_LEISH: Cytotoxicity at 2uM final concentration against transgenic Leishmania Mexicana promastigotes LmGT2 that are glucose transport deficient and complemented with the L. Mexicana glucose transporter 2. Activity is measured by DNA content using SYBR green in vitro"}}, "data": [{"smiles": "CC(C)(C)c1ccc(-c2nc3c(ccc4nc(N)nc(N)c43)[nH]2)cc1", "values": [{"measurement": "inhibition", "setting": "[1]", "value": -1, "unit": "%"}, {"measurement": "inhibition", "setting": "[2]", "value": -1.54, "unit": "%"}, {"measurement": "inhibition", "setting": "[3]", "value": -2.76, "unit": "%"}]}, {"smiles": "c1ccc(CCNCc2cccc(-c3ccc(CNc4ccc5ncccc5c4)cc3)c2)cc1", "values": [{"measurement": "inhibition", "setting": "[1]", "value": 4.72, "unit": "%"}, {"measurement": "inhibition", "setting": "[2]", "value": 3.92, "unit": "%"}, {"measurement": "inhibition", "setting": "[3]", "value": 3.8, "unit": "%"}]}, {"smiles": "CCCc1ccc(Cc2cnc3nc(N)nc(N)c3c2C)cc1", "values": [{"measurement": "inhibition", "setting": "[1]", "value": 39.1, "unit": "%"}, {"measurement": "inhibition", "setting": "[2]", "value": 53.8, "unit": "%"}, {"measurement": "inhibition", "setting": "[3]", "value": 40, "unit": "%"}]}, {"smiles": "O=C(Nc1ccc(OC(F)(F)F)cc1)Nc1ccc([N+](=O)[O-])cc1", "values": [{"measurement": "inhibition", "setting": "[1]", "value": 1.82, "unit": "%"}, {"measurement": "inhibition", "setting": "[2]", "value": 2.15, "unit": "%"}, {"measurement": "inhibition", "setting": "[3]", "value": 1.9, "unit": "%"}]}, {"smiles": "O=C(Nc1cccc(-c2cccc(-c3nc4cc(F)ccc4[nH]3)c2)c1)Nc1ccc(F)c(F)c1F", "values": [{"measurement": "inhibition", "setting": "[1]", "value": 7.82, "unit": "%"}, {"measurement": "inhibition", "setting": "[2]", "value": 7.26, "unit": "%"}, {"measurement": "inhibition", "setting": "[3]", "value": 7.83, "unit": "%"}]}, {"smiles": "COc1ccc2nccc(N3CCC(CCNCc4cc5c(cn4)OCCO5)CC3)c2c1", "values": [{"measurement": "inhibition", "setting": "[1]", "value": 7.15, "unit": "%"}, {"measurement": "inhibition", "setting": "[2]", "value": 8, "unit": "%"}, {"measurement": "inhibition", "setting": "[3]", "value": 4.48, "unit": "%"}]}, {"smiles": "COc1ccc2nccc(N3CCC(CCNCc4ccc5c(n4)NC(=O)CS5)CC3)c2c1", "values": [{"measurement": "inhibition", "setting": "[1]", "value": 6.54, "unit": "%"}, {"measurement": "inhibition", "setting": "[2]", "value": 9.44, "unit": "%"}, {"measurement": "inhibition", "setting": "[3]", "value": 2.78, "unit": "%"}]}, {"smiles": "CCN(CC)CCN(Cc1ccc(-c2ccc(C(F)(F)F)cc2)cc1)C(=O)Cn1c(CCc2cccc(F)c2F)nc(=O)c2cc(F)ccc21", "values": [{"measurement": "inhibition", "setting": "[1]", "value": 4.48, "unit": "%"}, {"measurement": "inhibition", "setting": "[2]", "value": 2.96, "unit": "%"}, {"measurement": "inhibition", "setting": "[3]", "value": 4.5, "unit": "%"}]}, {"smiles": "Cn1nccc1C(=O)NCCNCc1ccc(-c2ccc(-c3nc4ccccc4[nH]3)s2)cc1", "values": [{"measurement": "inhibition", "setting": "[1]", "value": 4.38, "unit": "%"}, {"measurement": "inhibition", "setting": "[2]", "value": 3.81, "unit": "%"}, {"measurement": "inhibition", "setting": "[3]", "value": 0.63, "unit": "%"}]}, {"smiles": "Cc1cc(-c2ccc(CNCCc3cccs3)cc2)ccc1S(=O)(=O)NCc1ccccc1", "values": [{"measurement": "inhibition", "setting": "[1]", "value": 13, "unit": "%"}, {"measurement": "inhibition", "setting": "[2]", "value": 17.3, "unit": "%"}, {"measurement": "inhibition", "setting": "[3]", "value": 8.49, "unit": "%"}]}, {"smiles": "CCCSc1nc2c(c(=O)n1CCc1ccccc1)C1(CCCC1)Cc1ccccc1-2", "values": [{"measurement": "inhibition", "setting": "[1]", "value": -1.58, "unit": "%"}, {"measurement": "inhibition", "setting": "[2]", "value": 1.38, "unit": "%"}, {"measurement": "inhibition", "setting": "[3]", "value": 0.24, "unit": "%"}]}, {"smiles": "Cc1cc(NC2CCN(CC3CCCCC3)C2)nc(Nc2ccc(Br)cc2)n1", "note": "(stereo unspecified)", "values": [{"measurement": "inhibition", "setting": "[1]", "value": -0.39, "unit": "%"}, {"measurement": "inhibition", "setting": "[2]", "value": 2.78, "unit": "%"}, {"measurement": "inhibition", "setting": "[3]", "value": 0.66, "unit": "%"}]}]}
